Measured values as given in PubChem BioAssay (NCI).
About 83,000 compounds went through this panel and 20% of them were active in at least one assay; those are over-represented in the sample as a whole.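 Plates (96-well) were seeded with cells, treated with compound at one concentration, and incubated for 48 hours before percent growth was determined.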 Calls of active or inactive are those of the source. How the source made its calls: active means growth percent below 10; inactive means the rest.

What was measured:
Assay in all cases: NCI-60 one-dose screen, 48 h (100 = growth as untreated, 0 = no growth, -100 = all killed)
Conditions in all cases: 10 µM unless noted
[1] = tested on: HCT-15 colon
[2] = tested on: HT29 colon
[3] = tested on: SNB-75 CNS
[4] = tested on: SNB-19 CNS
[5] = tested on: U251 CNS
[6] = tested on: PC-3 prostate
[7] = tested on: SK-MEL-5 melanoma
[8] = tested on: UACC-62 melanoma
[9] = tested on: LOX IMVI melanoma
[10] = tested on: SK-MEL-28 melanoma
[11] = tested on: SK-MEL-2 melanoma
[12] = tested on: EKVX NSCLC
[13] = tested on: SN12C renal
[14] = tested on: UO-31 renal
[15] = tested on: TK-10 renal
[16] = tested on: ACHN renal
[17] = tested on: CAKI-1 renal
[18] = tested on: A498 renal
[19] = tested on: CCRF-CEM leukemia
[20] = tested on: MOLT-4 leukemia

Measured: growth

CC(C)(C)c1ccc(-c2nnc(-c3nc4ccccc4nc3Cl)o2)cc1
inactive: [1] 81.9% | [2] 116% | [3] 96.4% | [4] 95.8% | [5] 98.2% | [6] 92.4% | [7] 98.1% | [8] 72.7% | [9] 90% | [10] 68.4% | [11] 63.8% | [12] 99.2% | [13] 86.2% | [14] 79.4% | [15] 107% | [16] 102% | [17] 89.2% | [18] 89.4% | [19] 103% | [20] 101%

CC(=O)c1ccc(Nc2nc(SCC(C)C)nc(-c3ccc(F)cc3)c2C#N)cc1
inactive: [1] 104% | [2] 107% | [3] 125% | [4] 112% | [5] 104% | [6] 108% | [7] 101% | [8] 108% | [9] 112% | [10] 108% | [11] 109% | [12] 114% | [13] 110% | [14] 115% | [15] 123% | [16] 104% | [17] 115% | [18] 117% | [19] 107% | [20] 107%

O=C(CNc1nc(-c2cccc([N+](=O)[O-])c2)cs1)Nc1cccc(Cl)c1
inactive: [1] 98.4% | [2] 116% | [3] 101% | [4] 99.5% | [5] 106% | [6] 98.5% | [7] 103% | [8] 92.7% | [9] 115% | [10] 104% | [11] 107% | [12] 89.2% | [13] 99.4% | [14] 80.5% | [15] 149% | [16] 101% | [17] 106% | [18] 93% | [19] 103% | [20] 101%

CCCCc1nc(/C=N/Nc2nc(Nc3ccccc3)nc(Nc3ccc(S(N)(=O)=O)cc3)n2)c(Cl)[nH]1
active: [5] -1.83%
inactive: [1] 103% | [2] 102% | [3] 112% | [4] 30.7% | [6] 83% | [7] 75.2% | [8] 72.8% | [9] 41.1% | [10] 71% | [11] 65.8% | [12] 102% | [13] 93.6% | [14] 85.4% | [15] 112% | [16] 100% | [17] 105% | [18] 89.3% | [19] 12.5% | [20] 41.4%

CC(C)(C)c1ccc(C(=O)Nc2sc3c(c2C(N)=O)CCC(O)C3)cc1 (stereo not given)
inactive: [3] 98.1% | [4] 64.9% | [5] 54% | [6] 54.1% | [7] 38.5% | [8] 39.4% | [10] 49.3% | [11] 80.3% | [12] 62.9% | [13] 74.8% | [14] 49.1% | [15] 82.8% | [16] 25.4% | [18] 78% | [19] 53.1% | [20] 56.4%
active: [1] 6.55% | [2] 2.76% | [9] -70% | [17] 5.67%

CNC(=O)c1cc(-c2ccc(NS(=O)(=O)c3ccc(C)cc3)cc2)nc2cccnc12
inactive: [1] 105% | [2] 109% | [3] 104% | [4] 99.8% | [5] 101% | [6] 99.7% | [7] 103% | [8] 90.4% | [9] 100% | [10] 119% | [11] 102% | [12] 95.9% | [13] 103% | [14] 81.5% | [15] 118% | [16] 104% | [17] 94.4% | [18] 106% | [19] 109% | [20] 100%

CCOC(=O)C(=O)CC(=O)N1C(=S)NC(=O)C1CC(C)C (stereo not given)
inactive: [1] 94.8% | [2] 113% | [3] 100% | [4] 99.9% | [5] 105% | [6] 103% | [7] 95.6% | [8] 96.3% | [9] 98% | [10] 99.6% | [11] 111% | [12] 98.2% | [13] 97.6% | [14] 84% | [15] 106% | [16] 103% | [17] 102% | [18] 98.6% | [19] 100% | [20] 108%

CCN(CC)CCn1c2ccc(O)cc2c2sc3cc(OC)ccc3c(=O)c21
inactive: [3] 40.7% | [4] 25.7% | [5] 16.1% | [6] 30.5% | [7] 76.7% | [8] 28.5% | [11] 55.6% | [12] 43.5% | [13] 21.5% | [14] 26.8% | [15] 61.7% | [16] 12.4% | [17] 14.5% | [18] 73.3% | [19] 21.8%
active: [1] 4.47% | [2] -13.8% | [9] -86% | [10] 2.25% | [20] 5.44%

Cc1cc2nc(C(Cl)Cl)nc(-c3cccs3)n2n1
inactive: [1] 11.4% | [3] 75.3% | [4] 21% | [6] 11.2% | [7] 83.9% | [8] 45.5% | [9] 74.7% | [10] 14.6% | [11] 97.7% | [13] 62.3% | [14] 31% | [15] 18.2% | [19] 59.8% | [20] 21.3%
active: [2] -12.9% | [5] -11.1% | [12] -7.94% | [16] -36.4% | [17] -30.9% | [18] -40.7%

CCCCCc1ccc(S(=O)(=O)Nc2cc(-c3csc(NC(=O)CN4CCN(C)CC4)n3)ccc2N2CCN(C)CC2)cc1
active: [1] -68.4% | [2] -25.3% | [4] 5.25% | [5] -32.9% | [7] -89.9% | [8] -78.4% | [9] -82.9% | [10] -87.3% | [13] -21.6% | [14] -94.2% | [16] 0.622% | [17] -19.8% | [19] 0.815% | [20] -18.4%
inactive: [3] 94.7% | [6] 29.6% | [11] 37.8% | [12] 55.8% | [15] 134% | [18] 73.1%

COc1ccccc1N1CCN(C2=CC(=O)C(C)=C(C)C2=O)CC1
inactive: [1] 100% | [2] 104% | [3] 102% | [4] 104% | [5] 98.1% | [6] 95.9% | [7] 99.4% | [8] 99.5% | [9] 94.8% | [10] 119% | [11] 101% | [12] 101% | [13] 104% | [14] 93.7% | [15] 116% | [16] 110% | [17] 104% | [18] 86.3% | [19] 101% | [20] 93.3%

O=C(CN1CCN(c2cc(=O)n(-c3ccccc3)c3ccccc23)CC1)Nc1cccc(C(F)(F)F)c1
inactive: [1] 48.5% | [2] 70.8% | [3] 65.5% | [4] 70.9% | [5] 71.6% | [6] 42.1% | [7] 14.4% | [8] 57.2% | [9] 66.1% | [10] 75.1% | [11] 92% | [12] 42.9% | [13] 75.9% | [14] 33% | [15] 74.4% | [16] 58.5% | [17] 56.9% | [18] 52.9% | [19] 53.4% | [20] 34.8%

N#Cc1cccc(NC(=O)c2cc(-c3ccc(F)cc3F)ccc2O)c1
active: [1] 6.97% | [3] 3.99% | [6] 9.28% | [7] -74.3% | [8] -12.9% | [9] 1.22% | [11] 0.79% | [13] 4.45% | [14] -14.2% | [16] 5.79% | [17] -16.7% | [18] -33.1% | [20] 6.28%
inactive: [2] 94.9% | [4] 11.4% | [5] 10.9% | [10] 25% | [12] 10.3% | [15] 19.3% | [19] 20.1%

Cc1ccc(-n2c(/C=C3\C(=O)Nc4ccccc43)ccc2CO)cc1
inactive: [1] 31.2% | [2] 60.7% | [3] 41.5% | [4] 81% | [5] 77.8% | [6] 66.5% | [7] 73.7% | [8] 50.6% | [9] 62.5% | [10] 70.9% | [11] 81% | [12] 79.8% | [13] 88.2% | [14] 65% | [15] 118% | [16] 76.5% | [17] 55.9% | [18] 47% | [19] 54.9% | [20] 43.8%

CC[C@]12C=CCN3CC[C@@]4(c5cc(NC(=O)COc6cc(O)c7c(=O)cc(-c8ccccc8)oc7c6)c(OC)cc5N(C)[C@H]4[C@@](O)(C(=O)OC)[C@@H]1OC(C)=O)[C@@H]32
active: [1] -69% | [2] -61% | [3] -34.2% | [4] -54.3% | [5] -87.5% | [6] -88.7% | [7] -90.9% | [8] -87.3% | [9] -93.2% | [10] -89% | [11] -82.9% | [12] -42.2% | [13] -75.4% | [14] -84.9% | [15] -45.5% | [16] -78.1% | [17] -78.3% | [18] -89.6% | [19] -20.2% | [20] -23%
